Unmarked numbers belong to inactive results. Inconclusive results are not listed. Active and inactive are the calls of the source. Unless noted, calls come from the whole dose curve; as a rule, active = well fitted curve in the direction sought with a large enough effect in the repeat runs; inconclusive = weak or mixed curves; inactive = no such curve, though single readings can be large; an effect the other way counts as inactive or inconclusive.

This is an account of results in PubChem BioAssay (Tox21).

Test [1] is described as follows: qHTS assay for small molecules that induce genotoxicity in human embryonic kidney cells expressing luciferase-tagged ATAD5 (AID 651632). Note: nearly all actives have a fitted effect of over 15% in size. The procedure, abridged:
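A rise in luciferase signal from ATAD5-tagged HEK293T cells marks genetic stress. Cells were exposed to compounds for 16 hr at 37C, 5% CO2, then luciferase was quantified after a 30 min room-temperature incubation with Amplite.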
For orientation: qHTS replaces the single test concentration by a dilution series.

Test [2] can be described thus: qHTS assay for small molecule agonists of the p53 signaling pathway - cell viability (AID 651633; calls by dose curve;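 note: p53RE-bla HCT reporter cells with a stable beta-lactamase p53 reporter; series mostly up to about 83 µM; nearly all actives have a fitted effect of over 30% in size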). The procedure, abridged:
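p53RE-bla cells, seeded at 4,000 per well and rested 5 h at 37 C/5% CO2, received compounds in DMSO for 16 h at 37 C. CellTiter-Glo was then added, and luminescence was read after 30 min at room temperature to gauge cytotoxicity.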

Test [3] can be described thus: qHTS assay for small molecules that induce genotoxicity in human embryonic kidney cells expressing luciferase-tagged ATAD5 - cell viability (AID 651634; calls by dose curve; note: nearly all actives have a fitted effect of over 25% in size). The procedure, abridged: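 Cytotoxicity counter-readout: after 15.5 hr compound treatment at 37C, live-cell protease activity in ATAD5-luciferase HEK293T cells measured by CellTiter-Fluor fluorescence, 30 min development at 37C.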

Test [4] is described as follows: qHTS assay to test for compound auto fluorescence at 590 nm (red) in HepG2 cells (AID 720674). The procedure, abridged: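 Rose Bengal sodium served as the red fluorophore standard. HepG2 monolayers (overnight attachment, MEM with 10% FBS) were exposed to test compounds for 1 hr at 37 C and read at Ex 540/Em 590 nm.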
Test [5] can be described thus: qHTS assay to test for compound auto fluorescence at 535 nm (green) in HepG2 cells (AID 720675).
A short description of test [6]: qHTS assay to test for compound auto fluorescence at 460 nm (blue) in HEK293 cells (AID 720678). The procedure, abridged:
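Auto fluorescence in the blue band was quantified as triamterene equivalency. HEK293 cells were seeded at 2,000/well, dosed after a 4-5 hr attachment, and kept overnight at 37C before the 405/460 nm reading.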

Test [7] is described as follows: qHTS assay to test for compound auto fluorescence at 590 nm (red) in HEK293 cells (AID 720679). The procedure, abridged: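 Autofluorescence equivalency to Rose Bengal sodium, 540/590nm, in HEK293 cells exposed overnight to 23 nL compound per well.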
The nature of test [8]: qHTS assay for small molecule disruptors of the mitochondrial membrane potential (AID 720635). Note: potency is the fitted concentration of half-maximal effect. A digest of the protocol:
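HepG2 cells (2,000/well) attached overnight at 37C, then took compound for 1 hr at 37C, 5% CO2. Mito-MPS dye was added for 30 min; fluorescence was read at 490/535 nm (monomers) and 540/590 nm (aggregates).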

The nature of test [9]: qHTS assay for small molecule disruptors of the mitochondrial membrane potential - cell viability (AID 720634; calls by dose curve;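 note: human HepG2 liver cancer cells; series mostly up to about 83 µM; nearly all actives have a fitted effect of over 20% in size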). The procedure, abridged:
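Cytotoxicity was quantified from ATP content by CellTiter-Glo luminescence in the same wells as the MMP dye read-out. HepG2 (2,000 cells/well) were plated overnight and exposed to compounds for 1 hr at 37 C.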
% is set by controls: 0 for no effect and ±100 for the full control effect.

Consider `CC(CO)(CO)[N+](=O)[O-]`, for which the Potency entry in [1], in test [2] and in [3] was “inactive” throughout. For the same compound, the call in test [4], in [5], in test [6] and in [7] was inactive.
Consider `CO[Si](C)(OC)c1ccccc1`, for which the Potency result in test [1], in test [2] and in [3] was “inactive” throughout. Further, the compound was classed as inactive in test [4], in [5], in [6] and in [7].
Take `CC(C)(C)c1ccc(-c2ccc(C(C)(C)C)cc2)cc1`: the Potency entry in test [1], in [2] and in test [3] was “inactive” throughout. For the same compound, the compound was called inactive in test [4], in test [5], in test [6] and in [7].
As to `C=CC(=O)OCCCl`, the Potency entry in test [2] and in test [8] was “inactive” in each case. For the same compound, the call in [4], in test [5] and in [6] was inactive.
For the compound `CC(C)COC(=O)c1ccc(N)cc1`, the Potency result in [2] and in [3] was “inactive” in each case. The call in test [4], in test [5], in [6] and in test [7] was inactive.
As to `CCN1C=CN(C)C1C` (stereo not drawn), the Potency entry in test [1], in test [2] and in [3] was “inactive” throughout. Moreover, the compound was classed as inactive in test [4], in test [5], in [6] and in test [7].
Take `COc1cc(C(=O)NCc2ccc(OCCN(C)C)cc2)cc(OC)c1OC`: the Potency entry in test [1], in [2], in test [3] and in [8] was “inactive” throughout. Besides, in [4], the fluorescence, relative to Rose Bengal is 1.14% [at 18.6 µM]. Further, in test [5], the fluorescence, % of fluorescein control was 0.0603% [at 18.6 µM]. Further, the fluorescence, % of triamterene in [6] is -0.345% [at 18.6 µM]. The fluorescence, % of fluorescent control in test [7] is -0.334% [at 18.6 µM].
Turning to `Nc1ccn([C@@H]2O[C@H](CO)[C@@H](O)[C@@H]2O)c(=O)n1`, the Potency result in test [1], in [2] and in test [3] was “inactive” each time. Further, the result in test [4], in test [5], in test [6] and in test [7] was inactive.
Take `CC[N+](C)(CC)CCOC(=O)C1c2ccccc2Oc2ccccc21`: the Potency result in test [2], in test [3] and in [8] was “inactive” throughout. Further, the outcome in [9], in test [4], in test [6] and in test [7] was inactive.
In the case of `O=C(c1ccccc1O)c1ccccc1O`, the Potency result in [1] and in test [3] was “inactive” each time. Besides, the compound was called inactive in test [9], in test [4], in [5] and in test [6]. Also, the Potency in test [8] is 12.1 µM (active).
As for `CCCc1nn(C)c2c(=O)[nH]c(-c3cc(S(=O)(=O)N4CCN(C)CC4)ccc3OCC)nc12`, the Potency result in test [1], in test [2] and in test [3] was “inactive” each time. Further, the compound was classed as inactive in [4], in test [5], in test [6] and in [7].
`CCN[C@H]1C[C@H](C)S(=O)(=O)c2sc(S(N)(=O)=O)cc21`: the Potency result in test [1], in test [3] and in test [8] was “inactive” in each case. The compound was classed as inactive in test [9], in test [4], in test [5], in test [6] and in test [7].
Turning to `CC(C)(N)C#N`, the Potency result in [1], in test [2] and in test [3] was “inactive” in each case. Also, the outcome in test [4], in test [6] and in [7] was inactive.
Consider `[Ca+2]`, for which the Potency result in test [1] and in [3] was “inactive” throughout. Besides, the outcome in test [9], in [4], in test [6] and in test [7] was inactive.
In the case of `O=C(O)CC(C(=O)O)S(=O)(=O)O` (stereo not drawn), the Potency result in [1], in test [2] and in [3] was “inactive” throughout. In addition, the call in test [4], in test [5] and in test [6] was inactive.
In the case of `NC(N)=NCCN1CCCCCCC1`, the Potency entry in test [1] and in test [3] was “inactive” each time. For the same compound, the compound was classed as inactive in test [9]. The fluorescence, relative to Rose Bengal in [4] is 0.248% [at 18.6 µM]. For the same compound, in [5], the fluorescence, % of fluorescein control was 0.0444% [at 18.6 µM]. Further, the fluorescence, % of triamterene in test [6] was -0.176% [at 18.6 µM]. In [7], the fluorescence, % of fluorescent control is -0.493% [at 18.6 µM].
For the compound `CC(C)=CCC/C(C)=C/C#N`, the Potency result in test [1], in test [2] and in [3] was “inactive” in each case. The compound was classed as inactive in test [4], in test [5], in [6] and in [7].
With `CC(=O)OCC(=O)[C@@]1(O)[C@H](C)C[C@H]2[C@@H]3CCC4=CC(=O)C=C[C@]4(C)[C@@]3(F)[C@@H](O)C[C@@]21C`, the Potency result in test [1], in test [2] and in [3] was “inactive” throughout. Moreover, the compound was classed as inactive in test [4], in test [5] and in [6].
With `C[C@H]1[C@H](NC(=O)/C(=N/OC(C)(C)C(=O)O)c2csc(N)n2)C(=O)N1S(=O)(=O)O` (stereo in doubt), the Potency entry in test [2], in test [3] and in test [8] was “inactive” throughout. For the same compound, in test [9], the compound was called inactive. The fluorescence, relative to Rose Bengal in test [4] was -0.264% [at 18.6 µM]. In addition, the fluorescence, % of fluorescein control in test [5] is -0.201% [at 18.6 µM]. Also, the fluorescence, % of triamterene in [6] is 0.218% [at 18.6 µM]. The fluorescence, % of fluorescent control in test [7] was 0.181% [at 18.6 µM].
On to `Cc1c(N)c(=O)n(-c2ccccc2)n1C`, for which the Potency result in test [2], in test [3] and in test [8] was “inactive” each time. The call in test [9] was inactive. In test [4], the fluorescence, relative to Rose Bengal is -0.0352% [at 18.6 µM]. Also, the fluorescence, % of triamterene in test [6] is 0.0036% [at 18.6 µM]. The fluorescence, % of fluorescent control in test [7] is 0.258% [at 18.6 µM].
Turning to `CCC(C)(CN(C)C)OC(=O)c1ccccc1` (stereo not drawn), the Potency result in test [2], in [3] and in [8] was “inactive” throughout. In [9], the call was inactive. Further, the fluorescence, relative to Rose Bengal in test [4] was -0.657% [at 18.6 µM]. The fluorescence, % of fluorescein control in [5] was -0.164% [at 18.6 µM]. Also, the fluorescence, % of triamterene in test [6] was 0.148% [at 18.6 µM]. For the same compound, the fluorescence, % of fluorescent control in test [7] was 0.273% [at 18.6 µM].
Turning to `Nc1ccn([C@@H]2O[C@H](CO)[C@@H](O)C2O)c(=O)n1` (stereo partly drawn), the Potency result in test [1], in test [2] and in test [3] was “inactive” each time. The call in test [4], in test [6] and in test [7] was inactive.
Turning to `CNC(=O)Nc1ccc(Cl)c(Cl)c1`, the Potency entry in test [1], in test [2] and in test [3] was “inactive” throughout. The Potency in test [8] is 15.4 µM (active). The result in test [4], in test [6] and in test [7] was inactive.
With `CC1=NN(c2cccc(S(=O)(=O)O)c2)C(=O)C1`, the Potency result in [1] and in [3] was “inactive” in each case. For the same compound, the outcome in [9], in [4], in test [5], in test [6] and in [7] was inactive.
In the case of `Nc1ccn([C@@H]2O[C@H](CO)[C@@H](O)C2(F)F)c(=O)n1`, the Potency entry in test [1] and in test [3] was “inactive” each time. Also, the compound was called inactive in [9], in test [4], in test [6] and in test [7].
For the compound `CCCCc1ccc2c(n1)[C@@H](c1ccc(OC)cc1C[C@H](C)C(=O)O)[C@H](C(=O)O)[C@H]2c1ccc2c(c1)OCO2`, the Potency result in [1], in test [2] and in test [3] was “inactive” each time. Besides, the compound was called inactive in test [4], in test [5] and in [6].
On to `CN1CCC(=C2c3ccccc3CCc3cccnc32)CC1`, for which the Potency entry in test [1], in test [3] and in [8] was “inactive” throughout. Also, the call in test [9], in [4] and in test [6] was inactive.
As to `O=C1c2ccccc2C(=O)c2cc(O)ccc21`, the Potency entry in test [2] and in test [3] was “inactive” each time. Also, in test [8], the Potency is 1.94 µM (active). Besides, the result in [4], in test [5], in test [6] and in [7] was inactive.
In the case of `C=C(C)C(=O)OCCOCCOCCOCCOC(=O)C(=C)C`, the Potency entry in [1], in [2] and in [3] was “inactive” each time. In addition, the outcome in test [4], in test [6] and in [7] was inactive.
`C1CCC2=NCCCN2CC1`: the Potency entry in test [2], in test [3] and in [8] was “inactive” in each case. Also, the outcome in [9], in [4], in [5], in test [6] and in test [7] was inactive.
